Assay outcomes deposited in PubChem BioAssay by Buhrlage Lab, Dana-Farber Cancer Institute and Novartis Institutes for BioMedical Research (Cambridge, Mass).
The list is not random: actives were taken first. Their share in the collection is about 11%.
USP28 block = human USP28 deubiquitinase inhibition; AID 1645857; 47,000 tested, 3% active; Q96RU2; purified USP28, Ub-rhodamine cleavage fluorescence, 30 min; inhibition, % at 25 µM
USP17 block = blocks human USP17 ubiquitin-rhodamine cleavage. purified USP17, Ub-rhodamine cleavage fluorescence, 3 h. inhibition, % at 50 µM. 47,000 tested, 6.5% active. AID 1645855
OTUD3 inh = inhibitors of human OTUD3 deubiquitinase; Q5T2D3; purified OTUD3, Ub-rhodamine fluorescence, 2 h; inhibition, % at 25 µM; 47,000 tested, 0.7% active; AID 1645858
USP30 block = inhibitors of human USP30 deubiquitinase. purified USP30, Ub-rhodamine cleavage fluorescence. inhibition, % at 25 µM. 47,000 tested, 5.3% active. AID 1645860
Target sequence (Q70CQ3 whole entry, looked up): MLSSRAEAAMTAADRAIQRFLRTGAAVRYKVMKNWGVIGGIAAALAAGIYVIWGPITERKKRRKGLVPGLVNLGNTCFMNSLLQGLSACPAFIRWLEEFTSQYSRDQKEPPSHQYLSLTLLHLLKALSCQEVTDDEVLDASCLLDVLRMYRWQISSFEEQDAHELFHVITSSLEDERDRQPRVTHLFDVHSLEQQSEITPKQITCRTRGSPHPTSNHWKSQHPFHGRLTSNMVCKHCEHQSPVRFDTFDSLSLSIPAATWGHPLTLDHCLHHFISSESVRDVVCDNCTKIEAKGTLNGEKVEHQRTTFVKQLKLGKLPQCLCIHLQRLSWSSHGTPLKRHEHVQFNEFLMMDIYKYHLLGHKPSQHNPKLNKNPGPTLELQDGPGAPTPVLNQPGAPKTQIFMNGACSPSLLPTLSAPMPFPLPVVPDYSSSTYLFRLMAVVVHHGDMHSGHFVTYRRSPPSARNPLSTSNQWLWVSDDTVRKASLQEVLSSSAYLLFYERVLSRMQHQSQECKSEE
An asterisk follows results filed as active. Cut-off read from the data, not from the text of the source: active = inhibition above about 30%; inactive = the rest.

What do the screens show for `O=C(/C=C/c1cccc(F)c1)NCc1nnc2c(C(F)(F)F)cc(Cl)cn12`?
USP28 block: 5; USP17 block: 7; OTUD3 inh: 7; USP30 block: 15

Results for CC(=O)Nc1ccc(S(=O)(=O)Nc2ccc(Nc3ccc(-n4cccn4)nn3)cc2)cc1 ?
USP28 block: 0; USP17 block: 36*; OTUD3 inh: 2; USP30 block: 50*

How did COc1cccc(NC(=O)CN2CCC(Cc3ccccc3)CC2)c1 do in these assays?
USP28 block: 0; USP17 block: 2; OTUD3 inh: 1; USP30 block: 0

Results for Cc1cc(=O)n(CC(=O)Nc2ccccc2F)c(Nc2ccc(F)cc2)n1 ?
USP28 block: 39*; USP17 block: 44*; OTUD3 inh: 27; USP30 block: 83*

Results for N#Cc1ccc(NC(=O)c2ccc(S(=O)(=O)N3CCCCC3)cc2)cc1 ?
USP28 block: 26; USP17 block: 17; OTUD3 inh: 6; USP30 block: 54*

How did CC1=C(c2ccc(C)c(C)c2)S(=O)(=O)NC1=NCC(=O)NCc1ccccc1 do in these assays?
USP17 block: 28; OTUD3 inh: -1

What do the screens show for `COc1ccc(-c2cc3nc(NCCc4ccc(S(N)(=O)=O)cc4)ccn3n2)cc1`?
USP28 block: 17; USP17 block: 41*; OTUD3 inh: -23; USP30 block: 10

What do the screens show for `O=c1[nH]c(NC2CCN(Cc3nnnn3Cc3ccc4c(c3)OCO4)CC2)nc2c1CCCC2`?
USP28 block: 8; USP17 block: 0; OTUD3 inh: 14; USP30 block: 38*

What do the screens show for `CN(C1CCCCC1)S(=O)(=O)N1CCCC(C(=O)NCc2ccccc2Cl)C1` (stereo not drawn)?
USP28 block: -5; USP17 block: -1; OTUD3 inh: -1; USP30 block: 12

Results for Cc1ccc(C)c(CNC(=O)c2cnc(-c3ccccc3)nc2-c2ccncc2)c1 ?
USP28 block: -79; USP17 block: -28; OTUD3 inh: -72; USP30 block: -308

How did O=C(c1ccccc1)N1CC[C@H](c2nnc(-c3ccncc3)o2)C1 do in these assays?
USP28 block: -1; USP17 block: -1; OTUD3 inh: -2; USP30 block: 1

Results for COc1cccc(C(=O)NCc2cc(-c3ccc(F)cc3F)on2)c1OC ?
USP28 block: 0; USP17 block: 0; OTUD3 inh: -6; USP30 block: 40*

Results for O=S(=O)(c1ccc(Cl)cc1)N1CCN(c2ccnc3cc(Cl)ccc23)CC1 ?
USP28 block: 7; USP17 block: 7; OTUD3 inh: 3; USP30 block: 30*

Results for CCOc1cc2[nH]c(=O)n(Cc3ccc(C(=O)NCCCN4CCC(C)CC4)cc3)c(=O)c2cc1OCC ?
USP28 block: 22; USP17 block: 27; OTUD3 inh: 0; USP30 block: 35*

How did c1coc(CN(c2ncnc3sccc23)C2CC2)c1 do in these assays?
USP28 block: 18; USP17 block: 3; OTUD3 inh: 7; USP30 block: 5

How did O=C(c1ccco1)N1CCN(C(C(=O)N2CCCCC2)c2ccccc2)CC1 (stereo not drawn) do in these assays?
USP28 block: -18; USP17 block: -16; OTUD3 inh: -22; USP30 block: -33

What do the screens show for `CC1(C(=O)NCc2ccccc2)Cn2cnc(C(=O)NC3CC3)c2C(=O)N1C1CC1` (stereo not drawn)?
USP28 block: -9; USP17 block: 1; OTUD3 inh: -2; USP30 block: 0

Results for O=C(COc1ccccc1Cl)Nc1ccc(F)cc1F ?
USP28 block: 2; USP17 block: 6; OTUD3 inh: 9; USP30 block: 15

Results for COc1cnc(CSc2ccccc2)cc1OCC(=O)Nc1ccccc1 ?
USP28 block: -4; USP17 block: -1; OTUD3 inh: -6; USP30 block: -7

What do the screens show for `O=C(Nc1nc2c(s1)CCC2)c1cccc(N2CCNC2=O)c1`?
USP28 block: 31*; USP17 block: 42*; OTUD3 inh: -1; USP30 block: -42

Results for Cc1n[nH]c(C)c1C(=O)N1CCN(C2CCN(Cc3ccc(Cl)o3)CC2)C(=O)C1 ?
USP28 block: -251; USP17 block: -173; OTUD3 inh: -189; USP30 block: inactive

How did CC(=O)N1CCN(Cc2nc(-c3ccc(N4CCCCC4)nc3)no2)CC1 do in these assays?
USP28 block: -7; USP17 block: -3; OTUD3 inh: 8; USP30 block: -9

Results for O=C(OCCCN1C(=O)c2cccc3c(N4CCCCC4)ccc(c23)C1=O)c1ccc(Cl)cc1 ?
USP28 block: -223; USP17 block: -181; OTUD3 inh: -166; USP30 block: inactive

Results for COc1ccc(NC(=O)c2ccc(Nc3nnc(C)c4ccccc34)cc2)cc1 ?
USP28 block: 66*; USP17 block: 23; OTUD3 inh: -3; USP30 block: 17

How did CCC(=O)N1CCCc2ccc(NC(=O)c3cccc(OC)c3)cc21 do in these assays?
USP28 block: 37*; USP17 block: -6; OTUD3 inh: 0; USP30 block: -6

Results for COC(=O)c1cc2sccc2n1CC(=O)Nc1cccc(SC)c1 ?
USP28 block: 17; USP17 block: 28; OTUD3 inh: 2; USP30 block: 36*

What do the screens show for `CSc1nc(N2CCCC2)c2sccc2n1`?
USP28 block: 9; USP17 block: 40*; OTUD3 inh: 0; USP30 block: 26

How did O=C(NCCc1nc2ccccc2[nH]1)c1[nH]nc2c1CCc1ccccc1-2 do in these assays?
USP28 block: 18; USP17 block: 10; OTUD3 inh: 4; USP30 block: 45*

How did O=C1COC2(CCN(C(=O)c3ccco3)CC2)CN1Cc1ccccn1 do in these assays?
USP28 block: 7; OTUD3 inh: 5; USP30 block: 0

Results for Cc1sc(NC(=O)Cn2nnc3ccccc32)nc1-c1ccc2c(c1)CCN2C(=O)c1ccccc1F ?
USP28 block: -4; USP17 block: 14; OTUD3 inh: 3; USP30 block: 3

How did Cc1ccc(F)cc1S(=O)(=O)N1CCC2(CC1)CC2c1nc(-c2cccnc2)no1 (stereo not drawn) do in these assays?
USP28 block: -4; USP17 block: -12; OTUD3 inh: -13; USP30 block: -9

What do the screens show for `Cc1ccc(NC(=O)N2CCC(c3nc(C(=O)N4CCCC4)c(C)o3)CC2)cc1`?
USP28 block: 6; USP17 block: 4; OTUD3 inh: 12; USP30 block: 33*

How did CCC(C(=O)Nc1ccc(C)cc1C)n1c(C)nc2onc(C)c2c1=O (stereo not drawn) do in these assays?
USP28 block: 15; USP17 block: 31*; OTUD3 inh: 11; USP30 block: 38*

Results for COCC(=O)N1CCC(c2nc3ccccc3cc2C(=O)N2CCCC2)CC1 ?
USP28 block: -2; USP17 block: 0; OTUD3 inh: -1; USP30 block: 3
